Pol beta inh: blocks human DNA polymerase beta activity; P06746; Potency, µM (titrated, usually from 114 µM), actives largely listed as inhibitors; Pol beta primer extension/strand displacement, fluorescence kinetic; actives 1.3% (n = 340,000)
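Pol beta (10 nM) and compounds were preincubated 15 min at room temperature, then 50 nM substrate (final) started primer extension/strand displacement. Reads were taken at 0 and 10 min; concentration-response data were fitted to a four-parameter Hill equation.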
Pol eta inh: inhibitors of human DNA polymerase eta; Potency, µM (highest dose often 114 µM), hits mostly inhibitors; recombinant Pol eta, fluorescent DNA replication assay; actives 1.2% (n = 390,000); Q9Y253
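Pol eta at 10 nM preincubated with compounds 15 min at room temperature; reaction started with fluorescent substrate (50 nM final) and read kinetically at 0 and 10 min.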
Pol iota inh: DNA polymerase iota (human) inhibition | Pol iota fluorescent replication assay, 10 min | Q9UNA4 | actives 1% (n = 390,000) | AID 588590 | Potency, µM (highest dose often 115 µM), most hits filed as inhibitors
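Pol iota at 10 nM preincubated 15 min with compounds at room temperature; reaction started with fluorescent substrate, 50 nM final. Fluorescence read kinetically at 0 and 10 min; buffer-only wells as negative control.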
L3MBTL1 inh: inhibitors of human L3MBTL1. Potency, µM (doses to about 57.1 µM), most hits filed as inhibitors. actives 0.66% (n = 230,000). AlphaScreen L3MBTL1–H3K9me1 peptide binding. Q9Y468. AID 485360; also: nearly all actives have a fitted effect of over 60% in size
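L3MBTL1 (50 nM) pre-complexed 30 min with biotinylated H3(1-15)K9me1 peptide (75 nM), then compounds added for 30 min at room temperature; AlphaScreen streptavidin donor/nickel chelate acceptor beads (10 ug/mL final) read after 30 min dark incubation.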
Pol kappa inh: DNA polymerase kappa (human) inhibition. actives 0.53% (n = 400,000). purified Pol kappa, fluorescent DNA synthesis assay, 10 min. Potency, µM (highest dose often 107 µM), most hits filed as inhibitors. Q9UBT6. AID 588579
Target sequence (Q9UBT6 whole entry, looked up): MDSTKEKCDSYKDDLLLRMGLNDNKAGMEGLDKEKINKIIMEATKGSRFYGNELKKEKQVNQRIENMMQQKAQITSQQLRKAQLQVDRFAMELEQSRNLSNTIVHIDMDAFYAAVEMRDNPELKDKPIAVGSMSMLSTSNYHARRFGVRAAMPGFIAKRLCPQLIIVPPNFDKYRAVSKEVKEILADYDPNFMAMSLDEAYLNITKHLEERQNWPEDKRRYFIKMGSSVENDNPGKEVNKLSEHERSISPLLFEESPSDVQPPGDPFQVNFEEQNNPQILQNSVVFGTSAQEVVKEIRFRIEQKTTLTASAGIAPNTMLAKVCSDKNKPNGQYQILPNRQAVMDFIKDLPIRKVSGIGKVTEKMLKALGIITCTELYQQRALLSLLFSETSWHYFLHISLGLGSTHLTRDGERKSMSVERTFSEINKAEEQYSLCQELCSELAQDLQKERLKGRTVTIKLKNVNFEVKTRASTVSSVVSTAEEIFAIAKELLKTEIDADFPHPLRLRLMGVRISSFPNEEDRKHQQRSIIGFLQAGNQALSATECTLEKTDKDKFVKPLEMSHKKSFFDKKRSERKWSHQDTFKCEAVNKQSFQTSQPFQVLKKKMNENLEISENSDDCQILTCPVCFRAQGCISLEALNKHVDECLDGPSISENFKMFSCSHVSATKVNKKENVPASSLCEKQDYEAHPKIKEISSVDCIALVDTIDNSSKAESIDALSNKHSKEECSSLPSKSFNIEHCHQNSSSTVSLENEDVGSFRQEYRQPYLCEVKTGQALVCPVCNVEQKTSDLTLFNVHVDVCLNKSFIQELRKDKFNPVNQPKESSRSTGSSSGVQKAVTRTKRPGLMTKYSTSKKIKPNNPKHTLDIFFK
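10 nM Pol kappa was preincubated with compounds for 15 min at room temperature. Reaction started with 50 nM (final) substrate. Fluorescence read kinetically at 0 and 10 min.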
Hits are given with their value; 0 = inactive; ? = inconclusive; - = no result shown; ! = a repeat was not active; [ ] = another dose, or the depositor's remark. In the library only some 2.4% were active in any assay of this set; here they are far more common. Calls follow the shape of the dose curve; as a rule, active = well fitted curve in the direction sought with a large enough effect; inconclusive = small, poorly fitted or top-dose-only effect, or another doubt; inactive = no such curve, though single readings can be large; an effect the other way counts as inactive or inconclusive.

SMILES	Pol beta inh	Pol eta inh	Pol iota inh	L3MBTL1 inh	Pol kappa inh
CN1C2C=C3C(C#N)=C(N)C(C#N)(C#N)[C@@H](c4cccc(F)c4)[C@@H]3C1CC2 (some centres not stated)	0	0	20µM	0	0
COc1ccc(OC)c(-c2cc(C(=O)Nc3cnn(Cc4ccc(Cl)cc4Cl)c3)no2)c1	0	0	0	-	0
CNS(=O)(=O)c1cccc(C(=O)OC2CCOC2=O)c1 (configuration not stated)	0	0	0	-	0
COCCCN1C(=O)C2C(C(=O)Nc3cc(C)cc(C)c3)C3C=CC2(O3)C1C(=O)NC1CCCCC1 (configuration not stated)	0	22µM	13µM	-	0
CCN(CC)S(=O)(=O)c1cccc(NC(=O)c2cccc(S(=O)(=O)N3CCCC3)c2)c1	-	0	0	0	0
C#CCn1cc(/C=N/NC(=O)COc2cccc3cccnc23)c2ccccc21	?	?	22µM	0	?
COc1ccc(-c2nc3c(=O)n(C)c(=O)nc-3n(C)n2)cc1	-	-	0	-	0
O=C(CCS(=O)(=O)c1ccc(Cl)cc1)Nc1ccccc1Br	0	0	0	-	0
C#CCOCCOCCOCCNc1nc(N2CCN(C(=O)C(Cc3cc4ccccc4[nH]3)n3cc(C(N)C(C)CC)nn3)CC2)nc(N2CCN(C(=O)C(Cc3cc4ccccc4[nH]3)n3cc(C(N)C(C)CC)nn3)CC2)n1 (configuration not stated)	20µM	0	?	?	0
Nc1ccc(N2CCOCC2)c2nonc12	?	79.4µM	?	?	0
O=C(Nc1ccc2nc(-c3cccs3)c(-c3cccs3)nc2c1)N1CCOCC1	0	0	0	0	0
CCOc1ccc(CNC(=O)CCn2nc(C)c3c(C)n(-c4ccccc4)nc3c2=O)cc1	0	0	0	-	0
O=C(Nc1ccc2c(c1)OCO2)c1cccc2c1C(=O)N(Cc1cccnc1)C2	39.8µM	?	?	-	0
Cc1cccc(CNC(=O)CN2C(=O)CCn3nc(-c4cn(C)c5ccccc45)cc32)c1	18µM	0	?	-	0
COc1cc(OC)c(Nc2nc3ccc(C)cc3n3nnnc23)cc1Cl	0	0	0	-	0
CCCCCN1N=C(C)CC1=O	0	0	1.12µM	0	0
Cc1nc(S/C(=C/c2ccc(-c3cc(Cl)ccc3C)o2)C(=O)O)n[nH]1	?	?	?	0	?
CCNc1ncc2nc(-c3cn(C)c4ccccc34)c(=O)n(CCC#N)c2n1	-	-	-	-	0
Cc1cc(Br)ccc1OCC(=O)NNC(=O)C(=O)Nc1ccccc1	28µM	0	?	0	0
Cc1ccc(NC2=C/C(=N\S(=O)(=O)c3cccs3)c3ccccc3C2=O)c(C)c1	0	0	?	3.16µM	0
O=C(Nc1ccc(Br)cn1)c1coc(=O)c(Br)c1	?	45µM	40µM	-	?
CCOc1ccc(CNC(=O)Cn2nc(N3CCN(c4ccccc4)CC3)ccc2=O)cc1	0	0	0	-	0
COc1ccccc1Nc1nc(NCCCN(C)C)nc(N)c1[N+](=O)[O-]	18µM	0	0	0	0
OC(C[n+]1cccc(Br)c1)c1ccccc1 (configuration not stated)	-	-	0	-	0
Cn1cccc1C(=O)N1CCC2(CC1)CN(C(=O)Nc1ccccc1)C2	-	-	-	-	0
SMILES	Pol beta inh	Pol eta inh	Pol iota inh	L3MBTL1 inh	Pol kappa inh
Cc1c(CCO)sc[n+]1CCc1ccccc1	-	-	0	-	0
COc1ccc(C(=O)C[n+]2ccccc2Cl)cc1	-	-	0	-	0
COc1ccc(NS(=O)(=O)c2ccc3c(c2)CCCN3C(C)=O)cc1	0	0	0	-	0
CSC(=Nc1ccccc1)N=C(SCc1ccccc1)N(C)C	-	0	0	-	0
CC(NC(=O)COC(=O)/C=C/c1ccc([N+](=O)[O-])cc1)c1ccccc1 (configuration not stated)	0	0	89.1µM	0	?
O=C(c1cc2ccccc2cc1O)N1CCN(c2ccc([N+](=O)[O-])cc2)CC1	-	0	89.1µM	0	0
O=S(=O)(c1ccc(SCCO)nc1)N1CCOCC1	-	0	0	0	0
COc1cccc(O)c1O	-	-	-	-	3.2µM
O=C(NCCc1cn2ccccc2n1)c1cc(COc2ccc3ncccc3c2)on1	39.8µM	0	0	0	0
c1ccc(-c2nnnn2-c2ccccc2)cc1	0	0	0	0	0
CC(C)n1ncc2c(C(=O)Nc3cccc(S(=O)(=O)N(C)C)c3)cc(C3CC3)nc21	-	0	0	0	0
Oc1ccc(OCc2ccccc2)cc1	-	-	-	-	0[19.4 µM]
C=C1CCN(C(CC(C)C)C(=O)NCc2ccc(Cl)c(Cl)c2)S(=O)(=O)c2ccccc21 (configuration not stated)	-	-	?	-	0
CC(=O)Nc1cccc(NC(=O)CSc2ccc(-c3ccco3)nn2)c1	25.1µM	17.8µM	22.4µM	-	?
C[C@@H]1NC(=O)c2cc([N+](=O)[O-])cc(I)c2OCC[C@@H](C(=O)NC(CC(=O)O)C(N)=O)NC(=O)[C@H](CCC(=O)O)NC1=O (some centres not stated)	0	17.8µM	?	?	?
CCS(=O)(=O)c1nc(S(=O)(=O)c2ccc(C)cc2)c(NCc2ccccc2Cl)s1	0	0	0	-	0
CC1(C)S[C@@H]2[C@H](NC(=O)[C@H](N)c3ccccc3)C(=O)N2[C@H]1C(=O)O	?	10µM	28.2µM	0	22.4µM!
O=C(NC1CC1)C1CCN(S(=O)(=O)c2cc(Cl)ccc2Cl)CC1	0	0	0	0	0
COc1ncnc2c1ncn2CCCN1CCN(C(=O)C2CC2)CC1	-	0	-	-	-
O=C1CC(=O)N(CCNc2ncc(C(F)(F)F)cc2Cl)C(=O)N1	56.2µM	0	25.1µM	0	?
O=C(OC1CCOC1=O)c1ccccc1C(=O)c1ccc(Cl)c([N+](=O)[O-])c1 (configuration not stated)	-	50µM	40µM	0	0
C/C=C/c1ccc(OCc2cc(=O)n3cc(C)ccc3n2)c(OC)c1	35µM	0	?	0	0
S=C(NCCN1CCOCC1)N/N=C/c1cccs1	0	0	0	-	0
O=C(COC(=O)c1ccc([N+](=O)[O-])o1)NCc1ccc(F)cc1	-	89.1µM	?	0	0
Cc1[nH]c2ccccc2c1C(=O)COC(=O)C1CC(=O)N(Cc2ccco2)C1 (configuration not stated)	0	0	0	0	0
O=C1CSC(=S)N1/N=C/c1ccc(Cl)c([N+](=O)[O-])c1	22µM	-	-	?	-

Bioassay records (PubChem BioAssay)
